# Only a selection was taken, and hits are over-represented in it overall.
# FBPA Giardia inh: qHTS Assay for Inhibitors of Fructose-1,6-bisphosphate Aldolase from Giardia Lamblia; A8B2U2; purified Giardia FBPA; Potency, µM (doses to about 59.6 µM), for the others: at the highest dose activity, negative = inhibition, most hits filed as inhibitors; actives 0.71% (n = 290,000); AID 2451, 2010; further: potency means the concentration at half of the fitted maximal effect; on the % scale 0 is the no-effect control and ±100 the full control effect; nearly all actives have a fitted effect of over 55% in size
#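 Giardia FBPA (40 nM reagent) was preincubated 10 min at RT with compound (up to 57.5 uM final), then substrate plus GAPDH/TPI/NAD/arsenate coupling system with diaphorase/resazurin was added; resorufin fluorescence (525/598 nm) was read after 20 min.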
# TbPYK inhibitor: qHTS of Trypanosoma Brucei Inhibitors | pyruvate kinase (Trypanosoma brucei), Q57TT1 | TbPYK enzyme, Kinase-Glo Plus ATP luminescence, 45 min | Potency, µM (highest dose often 76.8 µM), without a hit: at the highest dose activity, negative = inhibition, usual class: inhibitors | actives 0.12% (n = 410,000) | AID 624173, 2012; further: potency means the concentration at half of the fitted maximal effect; on the % scale 0 is the no-effect control and ±100 the full control effect; nearly all actives have a fitted effect of over 50% in size
#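 Enzyme and substrate buffer are dispensed first and compound is pin-transferred. ADP at 130 uM final then starts the reaction, which runs 45 min at room temperature. Detection reagent is added for 10 min before luminescence is imaged.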
# RE007 growth inh: qHTS Assay for Inhibitors of the HIV-1 protein Vpr. S. pombe RE007 Vpr strain, BacTiter-Glo ATP luminescence, 24 h. Potency, µM (highest dose often 92.2 µM), for inactives: at the top dose activity change, negative = less growth, hits mostly inhibitors. actives 0.21% (n = 360,000). AID 651644, 2012; active means well fitted falling curve with a large enough effect; inconclusive means small, poorly fitted or top-dose-only effect; inactive means no such curve, though single readings can be large or run the other way; further: potency means the concentration at half of the fitted maximal effect; on the % scale 0 is the no-effect control and ±100 the full control effect; nearly all actives have a fitted effect of over 50% in size
#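 Fission yeast strain RE007, carrying one chromosomally integrated HIV-1 vpr copy, was seeded at OD 0.01 in PMG+AL medium with 23 nL pinned compound. After 24 h at 30 °C and 99% humidity, viability was read by BacTiter-Glo luminescence.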
# Shiga inhibitor: A qHTS for Small Molecule Inhibitors of Shiga Toxin | Vero cells, Shiga toxin protein synthesis inhibition reporter | inhibition, % at 38.7 µM | actives 9.2% (n = 290,000); in the data active means inhibition mostly above about 28%, no sharp cut-off; inactive means mostly below about 43%; further: 0% is about no effect
# LmPK inh: qHTS Assay for Inhibitors of Leishmania Mexicana Pyruvate Kinase (LmPK) | Q27686 | purified LmPK, Kinase-Glo ATP luminescence, 1 h | Potency, µM (highest dose often 57.5 µM), inactives show at the top dose activity change, negative = inhibition, usual class: inhibitors | actives 0.37% (n = 290,000); further: potency means the concentration at half of the fitted maximal effect; on the % scale 0 is the no-effect control and ±100 the full control effect
# Target sequence (Q27686 whole entry, looked up): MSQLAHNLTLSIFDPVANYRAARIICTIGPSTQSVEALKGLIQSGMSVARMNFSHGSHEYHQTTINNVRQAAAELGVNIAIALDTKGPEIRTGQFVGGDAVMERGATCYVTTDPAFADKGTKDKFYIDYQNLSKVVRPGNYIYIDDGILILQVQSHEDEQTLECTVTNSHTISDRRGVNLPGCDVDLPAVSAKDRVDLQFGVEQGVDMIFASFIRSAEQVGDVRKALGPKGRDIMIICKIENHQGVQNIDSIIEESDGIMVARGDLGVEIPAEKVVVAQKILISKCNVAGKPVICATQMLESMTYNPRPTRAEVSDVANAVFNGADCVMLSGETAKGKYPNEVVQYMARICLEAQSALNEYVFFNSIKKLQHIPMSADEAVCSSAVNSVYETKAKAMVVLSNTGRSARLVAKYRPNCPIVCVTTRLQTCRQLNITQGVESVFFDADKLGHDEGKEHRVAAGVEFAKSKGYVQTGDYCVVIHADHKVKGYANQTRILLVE
#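 Screened at intermediate enzyme activity to detect both inhibitors and activators: LmPK at 0.1 nM, with a 0.5 nM enzyme column as activation reference. PEP 0.5 mM, ADP 0.1 mM; ATP detected by luminescence after 1 h.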
# CHX counter: Cycloheximide Counterscreen for Small Molecule Inhibitors of Shiga Toxin | actives 12% (n = 300,000) | cell reporter, cycloheximide protein synthesis inhibition counterscreen | max response, % | AID 2314, 2010; in the data active means max response mostly above about 13%, no sharp cut-off; inactive means mostly below about 14%; further: read at 38.3 µM for the half of the compounds with a filed dose; 0% is about no effect
# * = called active by the depositor; u = inconclusive; x = not tested or not shown; + = active, no number; [ ] = dose if it differs, or a comment. Unless noted, the call rests on the fitted dose curve; in most records, active means well fitted curve in the direction sought with a large enough effect; inconclusive means small, poorly fitted or top-dose-only effect, or another doubt; inactive means no such curve, though single readings can be large; an effect the other way counts as inactive or inconclusive.
SMILES,FBPA Giardia inh,TbPYK inhibitor,RE007 growth inh,Shiga inhibitor,LmPK inh,CHX counter
O=C(Nc1nc2ccccc2s1)Nc1ccc(F)cc1F,0.5%,-4.6%,-4.1%,72.1*,-0.2%,53.0*
O=C(c1ccc2ncsc2c1)N1CCN(c2ccccc2Cl)CC1,0.1%,-0.3%,0.8%,105.2*,0.3%,19.7*
Cc1ccc(/C=N/NC(=O)c2cc(C)oc2C)o1,-2.1%,5.6%,-1.8%,21.1,-10.5%,15.4*
COc1ccc(-c2ccc(-c3nnn(CC(C)=O)n3)cc2)cc1,0.4%,-5.0%,1.0%,92.8*,-1.6%,35.0*
COc1ccc(NC(=O)Cn2ncc3c(C)n(Cc4cccc(Cl)c4)c(C)c3c2=O)cc1,x,4.9%,x,x,x,x
CCOc1cc(C2C(C(=O)OC)=C(C)NC3=C2C(=O)c2ccccc23)c(Br)cc1O (centres undefined),x,-9.5%,x,x,x,x
O=C(O)c1cc(NC(=O)C2CCCO2)cc(C(=O)O)c1 (centres undefined),0.0%,-0.1%,24.8%,-1.1,-1.4%,-2.5
O=C(NCCc1ccccc1Cl)c1ccc(Cn2c(=O)c3cccn3c3cccnc32)cc1,x,-3.2%,x,x,x,x
Cc1ccc(OCCn2cccc2/C=C2/C(=O)NC(=O)N(Cc3ccco3)C2=O)cc1,2.4%,-12.6%,-5.7%,36.9*,10.2%,21.7*
N/C(=N\OC(=O)c1ccccc1)c1ccncc1,6.2%,-2.0%,-17.7%,87.2*,-23.6%,45.7*
CCN(C(=O)CCc1nc(-c2ccc(C)cc2)no1)c1cccc(C(F)(F)F)c1,x,-6.1%,x,x,x,x
CCCCC(=O)Nc1ccc(C(=O)N2CCCC(C(=O)OCC)C2)cc1 (centres undefined),6.5%,-19.8%,10.0%,12.9,5.1%,19.8*
CCCc1nnc(NC(=O)c2cc(=O)c3cc(C)c(C)cc3o2)s1,x,4.4%,x,x,x,x
COc1ccc(Nc2oc(/C=C/c3cc(OC)c(OC)c(OC)c3)nc2C#N)cc1,x,-2.8%,x,x,x,x
CC(NC(=O)c1ccc2nc(Cc3cccc(Cl)c3)oc2c1)c1ccncn1 (centres undefined),x,-11.7%,17.3%,x,x,x
O=C(Nc1nnc(-c2ccc(F)cc2)s1)c1ccco1,-4.6%,0.8%,-13.0%,33.8,6.2%,8.7
O=C(NC1CCCC1)c1cc2c(=O)n3ccccc3nc2s1,x,-11.1%,12.4%,x,x,x
CC(=O)Nc1csc2ccccc12,0.0%,6.2%,-10.9%,23.9,0.5%,-2.2
Nc1cc(Cl)ccc1C(=O)OCC(=O)N1CCOCC1,7.8%,7.6%,-8.3%,25.2,3.3%,21.2*
CC(=O)N1c2ccc(S(=O)(=O)N3CCC(C(=O)NCCc4ccc(Cl)cc4)CC3)cc2CC1C (centres undefined),x,-9.2%,-18.9%,2.7,-2.5%,-1.3
COC(=O)c1ccsc1NC(=O)CCc1ccccc1,0.6%,5.0%,-0.9%,65.0*,-16.3%,48.3*
COc1cccc(C2=NOC(C(=O)N3CCc4ccccc4C3)C2)c1 (centres undefined),-27.3%,-2.4%,12.0%,26.2*,0.1%,12.5*
COc1ccc(CCC(=O)Nc2nnc(C(C)(C)C)s2)cc1,-6.5%,5.4%,-15.3%,14.2,-6.5%,-2.8
c1ccc(C(c2nnnn2Cc2ccco2)N2CCN(c3nc4ccccc4s3)CC2)cc1 (centres undefined),-1.2%,0.7%,18.9%,58.0*,6.8%,31.1*
N#Cc1cc2c(=O)n3ccccc3nc2n(-c2nnc(SCc3ccccc3Cl)s2)c1=O,x,0.0%,x,x,x,x
SMILES,FBPA Giardia inh,TbPYK inhibitor,RE007 growth inh,Shiga inhibitor,LmPK inh,CHX counter
O=C(Nc1ccc(C(F)(F)F)cn1)Nc1cccs1,2.2%,-7.4%,3.7%,35.0*,-2.5%,26.2*
COc1ccccc1N1C(=O)NC(=O)/C(=C/c2ccc3c(c2)Cc2ccccc2-3)C1=O,-7.3%,-14.5%,-25.0%,45.0*,1.9%,11.7
COc1ccc(-c2cc(C(=O)NNC(=S)NC(=O)c3c(-c4ccccc4)noc3C)[nH]n2)cc1,17.2%,-6.0%,1.2%,106.3*,-0.8%,19.4*
COc1cccc(OCC(=O)NNC(=O)C(=O)Nc2cccc(C)c2)c1,x,4.6%,-15.7%,59.9,-1.3%,28.4*
CC1(C)OC(=O)C(=NNc2ccccc2[N+](=O)[O-])C(=O)O1,-7.7%,-1.3%,35.5µM*,45.7,-3.6%,-0.3
CC1=CCC2C(=O)N(CCc3c[nH]c4ccccc34)C(=O)C2C1 (centres undefined),-8.2%,0.9%,4.4%,+,1.6%,23.2*
CCOC(=O)c1ccc(NC(=S)N2CCSC2c2ccc(Cl)cc2)cc1 (centres undefined),-8.7%,-1.2%,-10.2%,10.2,-1.3%,6.3
CCN1C(=O)C(O)(CC(=O)/C=C/C=C/c2ccccc2)c2ccccc21 (centres undefined),-1.6%,-12.9%,-3.7%,-8.2,2.7%,1.7
NC(=S)Nc1cccc2cccnc12,-2.9%,2.4%,-0.2%,15.3,4.1%,3.9
CC(=O)Nc1ccc(-c2nc3cc(Cl)ccc3o2)cc1,-1.7%,1.0%,-16.6%,109.3*,-1.7%,52.4*
Cc1cccc(N=Nc2ccc(N(C)C)cc2)c1,-0.2%,1.2%,-15.6%,126.3*,0.5%,43.4*
COc1ccc(C2=NN(CC(=O)NCCc3ccccc3)C(=O)CC2)cc1,x,-2.7%,x,x,x,x
COCC(=O)N(Cc1cc2cc(C)ccc2[nH]c1=O)c1ccccc1,4.2%,0.0%,-13.1%,21.8,-0.2%,11.7*
COc1cccc(/C=C/C(=O)Oc2ccc(C(=O)c3ccc(F)cc3)cc2)c1,-0.2%,-1.3%,7.1%,-8.5,0.7%,-6.6
Cc1ccc2ncc(C(=O)NC(C)c3ccccc3)c(=O)n2c1 (centres undefined),x,-2.2%,x,x,x,x
CC(C)(C)c1cc(NC(=O)Nc2ccc(Cl)cc2Cl)no1,-14.1%,-2.2%,4.4%,77.8*,3.4%,19.0*
CCSc1nnc(NC(=O)c2cccnc2)s1,u,-8.9%,10.3%,35.0,-12.3%,16.9*
CCc1ccc(/C(C)=N/Nc2cc(Cl)nc(C)n2)cc1,-1.8%,2.3%,48.3%,12.7,-0.2%,-0.9
COc1cccc(CNC(=O)c2ccc(C)c(S(=O)(=O)N3CCCCC3)c2)c1,x,8.1%,-4.0%,x,x,x
O=C(CSc1nc(-c2ccccc2)ns1)N1CCOCC1,-8.5%,-8.2%,-8.0%,90.6*,0.9%,39.0*
COc1ccc(CNC(=O)Cn2nnc(-c3ccc(C(F)(F)F)cc3)n2)cc1,x,7.6%,x,x,x,x
Cc1cccc2cc(/C=N/NC(=O)c3ccncc3)c(Cl)nc12,3.6%,1.8%,29.7%,10.2,0.9%,1.5
Cc1cc(=O)[nH]c(SCCOc2ccc(OC(C)C)cc2)n1,-15.5%,-2.5%,-12.0%,46.9*,-20.1%,31.1*
O=C1NCCN(Cc2c(F)cccc2Cl)C1CC(=O)N1CCCO1 (centres undefined),-12.1%,-4.6%,1.1%,12.6,2.4%,-3.0

# High-throughput results as filed in PubChem BioAssay.
